In PubChem BioAssay:

test system: PRMT1 (protein arginine N-methyltransferase 1); experiment: PRMT1 binders on small-molecule microarrays, primary screen, biochemical, small-molecule microarray, 635 nm fluorescence (AID 1088); settings: small-molecule microarray binding, higher = more signal;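 note: binding of Prmt1 protein to compounds spotted on small-molecule microarray slides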

Going from CCOC(=O)C1=CCC(c2ccc(C)cc2)N(S(=O)(=O)c2ccc(C)cc2)C1 (stereo unspecified) to CCCN1C(=O)[C@]2(CCS(=O)(=O)c3ccccc3)N=C(c3ccc(OCCCO)cc3)O[C@@H]2c2ccccc21, the composite z-score rises from 0.329 to 1.54.

Compared with CN(C)CCCNC(=O)[C@@]1(c2ccc([N+](=O)[O-])cc2)CC(=O)N(C2CCCCC2)[C@@H]1c1ccc(CO)cc1, CN(C)CCCNC(=O)[C@@]1(C)c2ccccc2C(=O)N(Cc2cc(F)cc(C(F)(F)F)c2)[C@H]1c1ccc(CO)cc1 is lower in composite z-score: 1.54 for the first, 0.936 for the second.

Going from CC(=O)N1Cc2ccccc2C[C@@]2(COC(c3ccc(OCCCO)cc3)=N2)C1=O to C=CC[C@]1(C(=O)N2CCCCC2)N=C(c2ccc(OCCCO)cc2)O[C@H]1c1ccccc1, the composite z-score rises from 1.55 to 1.58.

Compared with COCCOC(=O)N1C(=O)[C@@]2(c3cc(C#CC4=CCCCC4)ccc31)[C@H](C(=O)Nc1nc3ccccc3s1)[C@H]1C(=O)O[C@H](c3ccccc3)[C@H](c3ccccc3)N1[C@@H]2c1ccc(OCCO)cc1, COCCOC(=O)N1C(=O)[C@@]2(c3cc(C#CCNC(N)=O)ccc31)[C@H](C(=O)NC[C@H](O)c1ccccc1)[C@H]1C(=O)O[C@H](c3ccccc3)[C@H](c3ccccc3)N1[C@@H]2c1ccccc1OCCO is lower in composite z-score: 1.58 for the first, 1.55 for the second.

Going from O=C1NCC(=O)N2[C@@H]1C[C@@H](C(=O)O)[C@H]2c1cccc(OCCO)c1 to O=C1O[C@H](c2ccccc2)[C@H](c2ccccc2)N2[C@H]1[C@@H](C(=O)O)[C@]1(C(=O)Nc3ccc(C#CCCO)cc31)[C@H]2c1ccc(O)cc1, the composite z-score falls from 1.54 to -0.685.

Going from C=CCOC(=O)[C@H]1[C@@H]2C(=O)O[C@@H](c3ccccc3)[C@@H](c3ccccc3)N2[C@@H](c2ccc(OCCOC(=O)[C@@H]3C[C@@H]4C(=O)N[C@@H](CCCCN(C)C)C(=O)N4[C@@H]3c3ccc(O)cc3)cc2)[C@]12C(=O)Nc1ccc(I)cc12 to COc1cc2c(cc1OC)CN(C(=O)[C@H]1[C@@H]3C(=O)O[C@@H](c4ccccc4)[C@@H](c4ccccc4)N3[C@@H](c3ccc(O)cc3)[C@]13C(=O)Nc1ccc(C#CCNC(N)=O)cc13)CC2, the composite z-score falls from 1.46 to 1.01.

Going from CC(C)(C)OC(=O)CC[C@]12N=C(c3ccc(OCCCO)cc3)O[C@H]1c1ccccc1N(CCS(=O)(=O)c1ccccc1)C2=O to CC(C)(C)OC(=O)CC[C@@]12N=C(c3ccc(OCCCO)cc3)O[C@@H]1c1ccccc1N(CCS(=O)(=O)c1ccccc1)C2=O, the composite z-score falls from 1.55 to 1.07.

Compared with CN(C)C(=O)[C@@]1(Cc2ccccc2CN=[N+]=[N-])N=C(c2ccc(OCCCO)cc2)O[C@H]1c1ccccc1, COCCCNC(=O)[C@@]1(Cc2ccccc2)N=C(c2ccc(OCCCO)cc2)O[C@H]1c1ccccc1 is higher in composite z-score: 1.32 for the first, 1.42 for the second.

Compared with COc1cc2c(cc1OC)CN(C(=O)[C@H]1[C@@H]3C(=O)O[C@@H](c4ccccc4)[C@@H](c4ccccc4)N3[C@@H](c3ccc(O)cc3)[C@]13C(=O)Nc1ccc(C#CC4=CCCCC4)cc13)CC2, CCOC(=O)C[C@H]1[C@H](OC(=O)Cc2ccc3c(c2)OCO3)[C@@H](NC(=O)c2ccc(-c3ccccc3)cc2)c2cc(OCCCO)ccc2N1C(=O)c1ccc2ccccc2n1 is lower in composite z-score: 1.51 for the first, 0.0972 for the second.

Going from CN1C(=O)C2C=CC(C(O)c3cc(C(F)(F)F)cc(C(F)(F)F)c3)N(N3CCCCC3)C2C1=O (stereo unspecified) to O=C1C2C=CC(C(O)C3CCCCC3)N(Nc3ccc([N+](=O)[O-])cc3)C2C(=O)N1c1ccccc1 (stereo unspecified), the composite z-score rises from 1.34 to 1.56.

Compared with COCC(=C=CC[C@H](O)c1ccccc1OCCO)C[C@H](O)c1cc(Cl)cc(Cl)c1O, COC(=O)c1c(CC[C@@H](CO)NC(=O)N2CCC[C@H]2Cn2cc(-c3ccccn3)nn2)oc(C(C)=O)c1C(=O)OC is lower in composite z-score: 1.45 for the first, 0.986 for the second.

Going from O=C1OCCC/C=C\[C@H]2OC34C=CCN(c5ccc6ccccc6c5)C(=O)[C@H]3N(CCCCCCO)C(=O)[C@@H]4C12 (stereo partly specified) to COC(=O)[C@@]1(Cc2ccc(F)cc2)[C@H]2c3cc(C(=O)N4CCCC4)n(Cc4cc(C)n(C)n4)c3C[C@H]2CN1C(=O)c1ccccc1, the composite z-score rises from 0.0502 to 0.364.

Compared with CCOC(=O)[C@H]1CC=C2CC1C(=O)N1CCC[C@@H]1[C@@H]2O[Si](C)(C)C(C)(C)C (stereo partly specified), C=CCC(OC(C)=O)[C@@H]1[C@@H](N(Cc2ccc(-c3ccccc3)cc2)C(=O)Cc2ccc(F)cc2)c2cc(OCCCO)ccc2N1C(=O)c1ccc(-c2ccccc2)cc1 (stereo partly specified) is lower in composite z-score: -0.295 for the first, -0.838 for the second.
